Assay results taken from PubChem BioAssay.
Values joined by “and” are separate entries in the source; they are usually repeats but may differ in a detail not shown here. Identical values can stand only once. Results filed as inconclusive are left out. Active and inactive are the calls of the source.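 The calls were made as follows, unless noted: active = compounds killing one labelled cell type while sparing the other, by normalised counts and ratio limits, not self-fluorescent; inactive = the rest.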

Tests used:
[1] = differential killing of epithelial or mesenchymal cells, primary screen, imaging, PC-3E GFP, TEM4-18 mCherry, co-culture (AID 1345086); details: imaging cell counts, at 1 µM; for red/green cell ratio (normalised): actives lie on both sides;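 as to all read-outs here: cells exposed to compound for 72 h before imaging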;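 as to red/green cell ratio (normalised): normalised mesenchymal count divided by normalised epithelial count so high means epithelial killing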
[2] = test system: Aerobactin synthetase IucA (Klebsiella pneumoniae hvKP1); assay: Biochemical IucA enzyme inhibition primary screen of the Spectrum library (AID 1346200; call rule not given here;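 also: 100% = wells without compound and 0% = wells lacking enzyme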); details: malachite green pyrophosphate, A620, at 8 µM, stronger effect = lower value
[3] = target: ATP-dependent translocase ABCB1 (Homo sapiens) (UniProt P08183); assay: MDR1 (ABCB1) efflux transporter inhibition, cell-based (AID 377; in the data active = fluorescence slope change above about 50%); details: MDR1-expressing cells, fluorescent substrate accumulation slope; stronger effect = higher value; concentration not given here
[4] = circadian clock period modulators, cell-based, LOPAC library, luminescence reporter (AID 2774; call rule not given here;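 also: values are relative to mean of DMSO wells on each plate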); details: circadian reporter cells, at 7 µM, actives lie on both sides
[5] = hESC survival regulators, cell-based (AID 493140; call rule not given here;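 also: cells exposed to compounds for four days before counting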); details: human embryonic stem cell survival screen; stronger effect = higher value
[6] = liver-stage malaria parasite growth inhibition, primary screen, cell-based, HepG2, luciferase luminescence, HepG2 viability (AID 624349; in the data active = parasite load remaining mostly below about 12%, no sharp cut-off; inactive = mostly above about 10%;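 also: 100% = mean of DMSO negative control wells on the same plate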); details: P. berghei liver stage in HepG2, luciferase luminescence, concentration not given here; parasite load remaining: stronger effect = lower value; viability: measured here: HepG2 viability without parasites
[7] = test system: Hepatitis C virus NS3 helicase; assay: HCV NS3 helicase inhibitors, primary screen, biochemical, fluorescence polarization, LOPAC1280 library (AID 687035; in the data active = inhibition above about 37%); details: Purified HCV NS3 helicase, Cy5-dT15 ssDNA binding fluorescence polarization; stronger effect = higher value; concentration not given here
[8] = Cy5 fluorescence quenching or enhancement artefacts, artefact control for HCV NS3 helicase inhibitor project, biochemical, LOPAC1280 (AID 687037; call rule not given here); details: Cy5-DNA-NS3h complex fluorescence interference counterscreen
[9] = test system: Aerobactin synthetase IucA (Klebsiella pneumoniae); assay: IucA aerobactin synthetase inhibitors, biochemical, Tocris library, absorbance (AID 1345561; call rule not given here;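 also: 100% = enzyme without compound and 0% = no enzyme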); details: purified IucA enzyme assay, absorbance (OD) read-out; stronger effect = lower value;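 tested at 8 µM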
[10] = test system: Aerobactin synthetase IucA (Klebsiella pneumoniae, hypervirulent); assay: IucA enzyme inhibition, biochemical, LOPAC library, absorbance readout (AID 1346212; call rule not given here;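 also: 100% = no compound wells and 0% = no enzyme wells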); details: IucA enzyme assay, absorbance (OD) readout; stronger effect = lower value;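 tested at 8 µM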
[11] = inhibitors of Cryptococcus chitosan production, flow cytometry, Cibacron Brilliant Red staining (AID 1347148; call rule not given here;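 also: compound exposure lasted three days at 37 degrees C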); details: Cryptococcus neoformans chitosan, stronger effect = lower value; at 10 µM unless noted
[12] = phospholipid biosynthesis inhibitors in animal cells, primary screen, cell-based, LOPAC library, screen 4 (AID 1347384; call rule not given here); details: phospholipid biosynthesis inhibition screen, at 10 µM
[13] = survival rescue of mitochondrial mutant cells in low glucose, primary screen, MELAS cybrids, Rieske KO mouse fibroblasts, CellTiter-Glo (AID 1508586;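 active = mean z-score across replicates of 1.96 or higher in either the MELAS or the Rieske mutant cell line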;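 also: z relative to plate mean and SD of compound and empty wells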)
[14] = viability rescue of complex I mutant cybrids, primary screen, cell-based, galactose medium, ATP luminescence (AID 1645843;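 active = z-score of at least 1.8 in each of two replicates, scored against plate mean and spread of sample wells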;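 also: positive z means more ATP and so rescue of galactose-driven cybrid death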); details: complex I mutant cybrid cells, 72 h, stronger effect = higher value
[15] = counts scaled to control wells, 1 = unselective
[16] = measured here: epithelial PC-3E GFP cell survival
[17] = measured here: mesenchymal TEM4-18 mCherry cell survival

ATP-dependent translocase ABCB1 (Homo sapiens), sequence (P08183 whole entry, looked up): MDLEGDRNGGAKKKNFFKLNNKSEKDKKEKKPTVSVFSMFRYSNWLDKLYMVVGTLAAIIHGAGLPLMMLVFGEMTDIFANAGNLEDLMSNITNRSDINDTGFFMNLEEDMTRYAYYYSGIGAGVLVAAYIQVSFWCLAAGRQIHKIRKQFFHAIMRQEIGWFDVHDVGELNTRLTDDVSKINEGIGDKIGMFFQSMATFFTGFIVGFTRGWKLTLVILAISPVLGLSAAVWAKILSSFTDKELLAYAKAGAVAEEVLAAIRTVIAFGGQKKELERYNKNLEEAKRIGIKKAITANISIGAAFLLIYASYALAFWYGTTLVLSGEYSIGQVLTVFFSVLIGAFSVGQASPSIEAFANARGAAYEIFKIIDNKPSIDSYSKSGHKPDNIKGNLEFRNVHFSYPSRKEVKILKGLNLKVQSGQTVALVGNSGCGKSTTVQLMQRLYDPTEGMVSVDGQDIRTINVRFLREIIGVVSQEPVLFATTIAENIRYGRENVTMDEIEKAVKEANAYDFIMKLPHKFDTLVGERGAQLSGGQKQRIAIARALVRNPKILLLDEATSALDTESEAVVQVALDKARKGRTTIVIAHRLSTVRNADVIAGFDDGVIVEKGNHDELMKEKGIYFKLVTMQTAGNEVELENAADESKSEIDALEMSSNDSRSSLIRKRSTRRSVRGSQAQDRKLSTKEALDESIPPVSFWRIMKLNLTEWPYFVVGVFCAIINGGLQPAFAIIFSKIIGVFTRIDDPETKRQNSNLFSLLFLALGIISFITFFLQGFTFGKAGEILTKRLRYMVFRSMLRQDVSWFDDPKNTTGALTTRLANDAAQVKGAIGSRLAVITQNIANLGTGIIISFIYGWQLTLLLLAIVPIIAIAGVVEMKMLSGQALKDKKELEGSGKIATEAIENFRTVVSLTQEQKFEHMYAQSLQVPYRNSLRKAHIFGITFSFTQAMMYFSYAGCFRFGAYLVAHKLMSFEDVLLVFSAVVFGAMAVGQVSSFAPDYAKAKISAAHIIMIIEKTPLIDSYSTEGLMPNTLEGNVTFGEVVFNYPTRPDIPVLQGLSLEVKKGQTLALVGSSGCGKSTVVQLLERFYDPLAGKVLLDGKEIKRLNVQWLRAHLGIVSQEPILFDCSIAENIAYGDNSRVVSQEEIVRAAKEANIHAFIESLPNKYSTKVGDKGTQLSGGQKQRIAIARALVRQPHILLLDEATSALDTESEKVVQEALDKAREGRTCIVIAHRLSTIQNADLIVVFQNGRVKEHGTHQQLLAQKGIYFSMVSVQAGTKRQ

**Q.** What does the source list for Cc1cc(O)cc2oc(=O)c3c(O)cc(O)cc3c12?
**A.** red/green cell ratio (normalised) [1, 15]: 0.89 (inactive); normalised cell number [1, 16]: 0.99; normalised cell number [1, 17]: 0.88

**Q.** With COc1cc(O)c(C(=O)O)c(-c2cc(O)c(O)cc2C)c1 as the molecule, how does the red/green cell ratio (normalised) [1, 15] read?
**A.** 1.12 (inactive)

**Q.** And the normalised cell number [1, 16]?
**A.** 0.82

**Q.** What about the normalised cell number [1, 17] of the same molecule?
**A.** 0.92

**Q.** Which results are given for C[C@]12CCC(=O)C=C1CCC1C2CC[C@@]2(C)C1CC[C@H]2O (stereo partly drawn)?
**A.** red/green cell ratio (normalised) [1]: 1.17 (inactive); normalised cell number [1, 16]: 0.92; normalised cell number [1, 17]: 1.08

**Q.** Which red/green cell ratio (normalised) [1] does the source give for CC(=O)O[C@@H]1C[C@@]2(C)[C@H](c3ccoc3)C[C@H]3O[C@]32[C@]2(C)C(=O)C(O)=C3C(C)(C)C(=O)C=C[C@]3(C)C12 (stereo partly drawn) here?
**A.** 0.93 (inactive)

**Q.** What about the normalised cell number [1, 16] of the same molecule?
**A.** 0.15

**Q.** And the normalised cell number [1, 17]?
**A.** 0.14

**Q.** What about the activity remaining [2] of the same molecule?
**A.** 102% (inactive)

**Q.** Which red/green cell ratio (normalised) [1] does the source give for C[C@]12CCC3C(CC[C@@H]4CC(=O)CC[C@]34C)C1CCC2=O (stereo partly drawn) here?
**A.** 1.04 (inactive)

**Q.** And the normalised cell number [1, 16]?
**A.** 0.88

**Q.** What about the normalised cell number [1, 17] of the same molecule?
**A.** 0.91

**Q.** For O=C1CC2OCC=C3CN4CC[C@]56c7ccccc7N1C5[C@H]2[C@@H]3CC46 (stereo partly drawn), which red/green cell ratio (normalised) [1, 15] is on record?
**A.** 1.12 (inactive)

**Q.** What about the normalised cell number [1, 16] of the same molecule?
**A.** 1.02

**Q.** And the normalised cell number [1, 17]?
**A.** 1.14

**Q.** Which red/green cell ratio (normalised) [1] does the source give for C[C@]12CC[C@H](O)C[C@H]1CCC1C2CC[C@]2(C)[C@@H](C3=CC(=O)OC3)[C@@H](O)C[C@]12O (stereo partly drawn) here?
**A.** 0.39 (active)

**Q.** And the normalised cell number [1, 16]?
**A.** 0.91

**Q.** What about the normalised cell number [1, 17] of the same molecule?
**A.** 0.35

**Q.** What does the source list for NCCc1c[nH]c2ccc(O)cc12?
**A.** fluorescence slope change [3]: 73.4% (active); period change [4]: -0.28 h (inactive); survival [5]: 12.7 (inactive); parasite load remaining [6]: 63.9% (inactive) and 71.4% (inactive); viability [6]: 113% and 89.1%; inhibition [7]: -1% (inactive); fluorescence ratio (interference) [8]: 1 (inactive); red/green cell ratio (normalised) [1]: 1.02 (inactive); normalised cell number [1, 16]: 0.95; normalised cell number [1, 17]: 0.96; remaining activity [9]: 97.8% (inactive); remaining activity [10]: 107% (inactive); fold fluorescence [11]: 4 [at 283.7 µM] (inactive); outcome [12]: inactive; z-score ([13]; MELAS cybrid survival, CellTiter-Glo 48 h, stronger effect = higher value): -0.165 (inactive) and -0.0524 (inactive); z-score ([13]; Rieske KO mouse fibroblast survival, CellTiter-Glo 72 h): -0.179 and -0.331; z-score [14]: 0.29 (inactive) and 0.4 (inactive)

**Q.** For CC(C)c1cc2c(c(O)c1O)[C@@]1(C(=O)O)CCCC(C)(C)C1CC2 (stereo partly drawn), which red/green cell ratio (normalised) [1] is on record?
**A.** 1.17 (inactive)

**Q.** And the normalised cell number [1, 16]?
**A.** 0.87

**Q.** And the normalised cell number [1, 17]?
**A.** 1.02

**Q.** What about the activity remaining [2] of the same molecule?
**A.** 114% (inactive)

**Q.** Which results are given for CC(=O)OC1CC[C@@]2(C)C(CCC3C2CC[C@]2(C)C(C4=CC(=O)OC4)C(OC(C)=O)CC32O)C1 (stereo partly drawn)?
**A.** red/green cell ratio (normalised) [1, 15]: 0.21 (inactive); normalised cell number [1, 16]: 0.16; normalised cell number [1, 17]: 0.03; activity remaining [2]: 109% (inactive)

**Q.** Which results are given for CN1CCc2cc3c(cc2[C@H]1C1OC(=O)c2c1ccc1c2OCO1)OCO3 (stereo partly drawn)?
**A.** red/green cell ratio (normalised) [1]: 1.02 (inactive); normalised cell number [1, 16]: 0.99; normalised cell number [1, 17]: 1; activity remaining [2]: 121% (inactive)

**Q.** Which results are given for CC1(C)CC(=O)C(Cl)C(=O)C1?
**A.** red/green cell ratio (normalised) [1, 15]: 0.82 (inactive); normalised cell number [1, 16]: 1.28; normalised cell number [1, 17]: 1.05

**Q.** For O=[N+]([O-])c1ccc(CN2CCNCC2)cc1, which red/green cell ratio (normalised) [1, 15] is on record?
**A.** 0.74 (inactive)

**Q.** What about the normalised cell number [1, 16] of the same molecule?
**A.** 1.45

**Q.** What about the normalised cell number [1, 17] of the same molecule?
**A.** 1.07

**Q.** Which results are given for O=C1NCC[C@@H]1O?
**A.** red/green cell ratio (normalised) [1, 15]: 0.9 (inactive); normalised cell number [1, 16]: 1.14; normalised cell number [1, 17]: 1.03

**Q.** What does the source list for CC(C)[C@@H]1CC[C@](O)(CCl)[C@@H]2C(=O)OCC(C(=O)O)=C[C@H]21?
**A.** red/green cell ratio (normalised) [1, 15]: 0.96 (inactive); normalised cell number [1, 16]: 1; normalised cell number [1, 17]: 0.96
